Screens from PubChem.
Giardia kill: kills Giardia lamblia. Giardia lamblia trophozoite viability. 0.15% of 340,000 active. activity change, % at 7.66 µM, hits read low. AID 540267; in the data active means activity change below about -80%; inconclusive means between about -30% and that limit;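 further: parasites exposed to compound for two days anaerobically before the ATP read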
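Media and compound were dispensed first, then trophozoites at 100 cells/well; plates sat 48 hrs at 37 deg C without oxygen before ATP luminescence reagent was added and read after 15-30 min at room temperature.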
DT40 TDP1 no CPT: qHTS for Inhibitors of human tyrosyl-DNA phosphodiesterase 1 (TDP1): qHTS in cells in absence of CPT. DT40 Tdp1-/- hTDP1 cells, no CPT, ATP luminescence, 48 h. Potency, µM (highest dose often 46.2 µM), for the others: at the highest dose activity change, negative = growth inhibition, actives largely listed as inhibitors. 15% of 420,000 active. AID 686978, 2013; further: potency means the concentration at half of the fitted maximal effect; nearly all actives have a fitted effect of over 55% in size
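Cells were dispensed at 400 per well, compounds added by pin tool, plates incubated ≥48 hr at 37 °C, then CellTiter-Glo added for 30 min at room temperature before luminescence reading. Line: DT40 Tdp1-/- complemented with hTDP1; camptothecin omitted.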
TDP1 block: inhibitors of human tyrosyl-DNA phosphodiesterase TDP1; Q9NUW8; 0.28% of 350,000 active; recombinant TDP1, AlphaScreen DNA substrate cleavage; Potency, µM (top dose mostly 130 µM), for the others: at the top dose activity change, negative = inhibition, usual class: inhibitors; AID 485290; further: potency means the concentration at half of the fitted maximal effect; nearly all actives have a fitted effect of over 40% in size
Target sequence (Q9NUW8 whole entry, looked up): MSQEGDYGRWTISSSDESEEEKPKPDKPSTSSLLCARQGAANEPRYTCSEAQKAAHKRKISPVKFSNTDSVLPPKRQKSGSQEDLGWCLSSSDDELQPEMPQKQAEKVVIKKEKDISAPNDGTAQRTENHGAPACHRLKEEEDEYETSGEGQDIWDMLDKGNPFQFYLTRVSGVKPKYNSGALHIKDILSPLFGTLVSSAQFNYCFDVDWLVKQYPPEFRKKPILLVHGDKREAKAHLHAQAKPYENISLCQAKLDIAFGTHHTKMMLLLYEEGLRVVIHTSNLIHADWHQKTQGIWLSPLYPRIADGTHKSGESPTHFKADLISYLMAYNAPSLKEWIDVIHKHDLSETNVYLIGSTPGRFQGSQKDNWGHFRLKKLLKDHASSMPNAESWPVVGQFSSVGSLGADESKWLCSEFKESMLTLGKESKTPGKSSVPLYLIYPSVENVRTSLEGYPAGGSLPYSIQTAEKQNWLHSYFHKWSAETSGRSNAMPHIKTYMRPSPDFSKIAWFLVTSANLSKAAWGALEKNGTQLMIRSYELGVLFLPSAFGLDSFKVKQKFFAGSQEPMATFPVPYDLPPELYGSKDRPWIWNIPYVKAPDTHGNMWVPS
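Here, a 5' biotin and 3' phosphotyrosine-FITC DNA oligonucleotide reports Tdp1 activity: intact substrate bridges AlphaScreen beads, while cleavage leaves a 3' phosphate and drops signal. All incubations at room temperature.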
TDP1 cell CPT: DT40-hTDP1 cell growth loss with CPT. AID 686979. 12% of 420,000 active. chicken DT40 Tdp1-/-;hTDP1 cells + 20 nM CPT, ATP luminescence, 48 h. Potency, µM (top dose mostly 46.2 µM), for inactives: top-dose activity change, negative = growth inhibition, most hits filed as inhibitors; further: potency means the concentration at half of the fitted maximal effect; nearly all actives have a fitted effect of over 55% in size
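Chicken DT40 Tdp1-/- cells stably complemented with human TDP1 were seeded at 400 cells/well in medium containing 20 nM camptothecin, exposed to pin-transferred compounds, and grown at 37 °C for at least 48 hr. Viability was read as ATP luminescence.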
ELG1 DNA repair: inhibitors of ELG1-dependent DNA repair in HEK293T cells. HEK293T ELG1-luciferase reporter, luminescence, 16 h; DNA damage induced by 5-fluorouridine. Potency, µM (highest dose often 46.1 µM), without a hit: at the highest dose activity change, negative = inhibition, hits mostly inhibitors. 2.3% of 330,000 active. AID 504467; further: potency means the concentration at half of the fitted maximal effect; nearly all actives have a fitted effect of over 55% in size
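5-Fluorouridine DNA damage + compound/DMSO, 2,000 cells/well, 16 h, 37 °C/5% CO2. ONE-Glo, 30 min RT, luminescence. Readout = decrease in reporter signal.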
IL1B secr inh: blocks inflammasome-driven IL-1 beta release. THP-1 LPS/ATP IL-1B secretion, AlphaLISA, 16 h; hits give low values. activity change, % at 57.5 µM. 4.7% of 360,000 active. AID 743279; in the data active means activity change below about -50%; inconclusive means mostly about -30% to -49%
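THP-1 cells pretreated 1 hr with compounds (up to 57.5 uM final), then stimulated with LPS (250 ng/mL final) plus ATP (1.25 mM final); secreted IL-1B measured by AlphaLISA after 16 hr, decreased signal indicating inhibition.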
* hit, by the source's call; [ ] = another dose, or the depositor's remark. In the library only some 19% were active in any assay of this set; here they are far more common. Unless noted, the call rests on the fitted dose curve; in most records, active means well fitted curve in the direction sought with a large enough effect; inconclusive means small, poorly fitted or top-dose-only effect, or another doubt; inactive means no such curve, though single readings can be large; an effect the other way counts as inactive or inconclusive. On the % scale 0 is the no-effect control and ±100 the full control effect.

How did Cc1cccc(CCNC(=O)CN(c2ccc(C(C)C)cc2)S(=O)(=O)c2c(C)nn(C)c2C)c1 do in these assays?
DT40 TDP1 no CPT: 16.4µM*; TDP1 block: 11.5%; TDP1 cell CPT: inconclusive

Results for COc1ccc(CC2(CO)CCN(S(=O)(=O)c3c(C)nn(C)c3Cl)CC2)cc1 ?
Giardia kill: -18.8; DT40 TDP1 no CPT: -10.1%; TDP1 block: 6.0%; TDP1 cell CPT: -13.5%; ELG1 DNA repair: inconclusive; IL1B secr inh: 41.1

How did Cc1ccc2c(c1)N(Cc1ccccc1)C(=O)C(C)S2 (stereo not given) do in these assays?
DT40 TDP1 no CPT: -11.5%; TDP1 cell CPT: -14.1%; IL1B secr inh: 27.4

How did O=c1cc(-c2ccccc2Cl)oc2c([N+](=O)[O-])ccc(O)c12 do in these assays?
TDP1 block: -1.0%

How did CCN(CC)C(=O)c1oc2ccc(S(=O)(=O)N3CCCCCC3)cc2c1C do in these assays?
Giardia kill: -0.5; DT40 TDP1 no CPT: 23.1µM*; TDP1 block: 4.5%; TDP1 cell CPT: inconclusive; ELG1 DNA repair: -27.2%; IL1B secr inh: -9.9

How did O=C(CSc1nnnn1-c1cccc2c1CCCC2)N1CCCC1 do in these assays?
Giardia kill: 5.0; DT40 TDP1 no CPT: 23.1µM*; TDP1 block: 1.0%[56.1 µM]; TDP1 cell CPT: 16.4µM*; ELG1 DNA repair: 4.3%; IL1B secr inh: 24.4

How did COc1ccccc1C(=O)Nc1ccc(C(=O)OCc2cc(=O)n3ccsc3n2)cc1 do in these assays?
DT40 TDP1 no CPT: -13.3%; TDP1 block: -13.8%; TDP1 cell CPT: -11.1%

How did COc1ccc(/C=N/n2c(C3CCCCC3)n[nH]c2=S)c(OC)c1 do in these assays?
Giardia kill: 6.7; DT40 TDP1 no CPT: inconclusive; TDP1 cell CPT: -16.6%; ELG1 DNA repair: -5.0%; IL1B secr inh: -6.3

What do the screens show for `COc1ccccc1N(CC(=O)NCCSCc1cccc(Cl)c1)S(C)(=O)=O`?
Giardia kill: -6.1; DT40 TDP1 no CPT: inconclusive; TDP1 cell CPT: inconclusive; ELG1 DNA repair: 1.1%; IL1B secr inh: 27.1

How did Cc1ccc(CCNC(=O)c2cnc3c(-c4ccc(F)cc4)c(C)nn3c2C)cc1 do in these assays?
DT40 TDP1 no CPT: -1.9%; TDP1 block: 1.9%; TDP1 cell CPT: -5.6%

Results for CCCc1c(-c2ccc(F)cc2F)ncn1Cc1ccccc1OC ?
DT40 TDP1 no CPT: 1.46µM*; TDP1 cell CPT: 2.06µM*; IL1B secr inh: 0.0

What do the screens show for `c1ccc2c(c1)CC(N1CCCCC1)c1ccccc1N2` (stereo not given)?
Giardia kill: -7.5; DT40 TDP1 no CPT: -6.8%; TDP1 block: 4.3%; TDP1 cell CPT: -7.6%; ELG1 DNA repair: 15.4%; IL1B secr inh: -5.5

How did COC(=O)C1=C(C)N=c2s/c(=C/c3ccoc3)c(=O)n2C1c1ccccc1 (stereo not given) do in these assays?
Giardia kill: 4.2; DT40 TDP1 no CPT: inconclusive; TDP1 block: 0.0%; TDP1 cell CPT: 23.1µM*; IL1B secr inh: -1.3

How did COc1ccc(C(=O)N2CCC3(CCN(C)CC3)CC2)cc1 do in these assays?
DT40 TDP1 no CPT: 7.3%; TDP1 cell CPT: 8.9%

Results for Cc1ccccc1OCC(=O)Nc1cccc(C(=O)OCc2cc(=O)n3c(C)csc3n2)c1 ?
DT40 TDP1 no CPT: inconclusive; TDP1 block: -1.2%; TDP1 cell CPT: inconclusive
